For 73 molecules, inhibition results are on record in PubChem BioAssay AID652115 (Broad Institute, 2013).

Usually inhibition stands for the change of the read-out against control, counted positive when it falls.

“And” between values parts separate entries of the source, which are not always exact repeats. Identical values can stand only once. Out of some 330,000 compounds screened, about 3,800 (1.2%) were called active. This is one part of a sample in which actives are shown more often than they occur. A number with no mark means an inactive call. Cut-off read from the data, not from the text of the source: active = inhibition above about 15%; inconclusive = no clear call, values can overlap the other calls; inactive = below that.

The target in the experiment is NAD-dependent protein deacylase sirtuin-5, mitochondrial (Homo sapiens) (UniProt Q9NXA8). Description: SIRT5 desuccinylase inhibitors, primary screen, biochemical, fluorescence imaging, single point, set 5 (AID 652115). The conditions noted are these: Purified SirT5, succinyl-peptide AMC, trypsin-coupled fluorescence; at 15 µM; stronger effect = higher value.
Chain of NAD-dependent protein deacylase sirtuin-5, mitochondrial (Homo sapiens) (Q9NXA8 whole entry, looked up): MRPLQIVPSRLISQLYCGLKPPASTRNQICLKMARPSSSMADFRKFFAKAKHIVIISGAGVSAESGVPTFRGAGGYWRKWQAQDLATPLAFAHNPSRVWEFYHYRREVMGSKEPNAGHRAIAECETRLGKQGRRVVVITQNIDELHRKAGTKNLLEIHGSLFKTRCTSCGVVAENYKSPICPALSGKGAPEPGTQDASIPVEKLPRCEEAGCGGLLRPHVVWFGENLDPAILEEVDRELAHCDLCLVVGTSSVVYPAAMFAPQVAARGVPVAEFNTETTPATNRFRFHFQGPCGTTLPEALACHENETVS
Regarding `CCCC(=O)N1CC2(C1)CN(C(=O)Nc1cccc(F)c1)[C@@H](CO)c1c2c2ccc(OC)cc2n1C`, the inhibition was 7.29%.

`CS(=O)(=O)c1ccc2nc(NC(=O)c3ccc(Cl)nc3)sc2c1`: the inhibition was 2.94%.

Turning to `COc1ccc2c3c([nH]c2c1)[C@@H](CO)N(Cc1cccc(F)c1)CC31CN(CC2CC2)C1`, the inhibition is 3.68%.

Regarding `C[C@@H]1CN([C@H](C)CO)C(=O)c2cc(-c3cccc(F)c3)cnc2O[C@@H]1CN(C)C`, the inhibition is 21.7% (active).

Take `COc1cccc(S(=O)(=O)N[C@H]2CC[C@@H](CCN)O[C@H]2CO)c1`: the inhibition was 0.762%.

In the case of `C[C@H]1CN([C@@H](C)CO)C(=O)Cc2cc(NC(=O)Cn3cnnn3)ccc2O[C@@H]1CN(C)Cc1ccc(-c2ccccc2)cc1`, the inhibition is 4.01%.

Consider `COCC(=O)Nc1ccc2c(c1)[C@H]1C[C@H](CC(=O)NCc3ccc(OC)cc3)O[C@@H](CO)[C@H]1O2`, for which the inhibition was -0.814%.

As to `CC(=O)Oc1ccc2c(=O)oc(-c3ccc([N+](=O)[O-])cc3)nc2c1`, the inhibition was -2.32%.

Turning to `C[C@@H]1CN([C@@H](C)CO)S(=O)(=O)c2ccc(C#CCC3CCCC3)cc2O[C@H]1CN(C)C(=O)CC1CC1`, the inhibition is 9.11%.

As to `CCOC(=O)c1c(-c2ccccc2)oc2ccc(OCC(N)=O)cc12`, the inhibition was 22.2% (active).

As to `CCCNC(=O)Nc1ccc2c(c1)C(=O)N(C)[C@H]1CC[C@H](CC(=O)NCC3CCCCC3)O[C@@H]1CO2`, the inhibition is 31.7% (active).

`C[C@H]1CN([C@@H](C)CO)C(=O)c2cc(C#CC3CCCC3)cnc2O[C@@H]1CN(C)C(=O)Cc1ccccn1`: the inhibition was 0.934%.

On to `COCC(=O)Nc1ccc2c(c1)C(=O)N(C)C[C@@H](OC)[C@@H](C)CN(C(=O)Cc1ccccn1)[C@@H](C)CO2`, for which the inhibition is -3.53%.

`CCC(=O)N1CCCCN2[C@H](CO)[C@@H](c3ccc(-c4cccnc4)cc3)[C@H]2C1`: the inhibition was 0.057%.

For `O=C(C[C@@H]1C[C@@H]2c3cc(NS(=O)(=O)c4ccc(F)cc4)ccc3O[C@@H]2[C@H](CO)O1)NCc1cc(F)ccc1F`, the inhibition is -3.29%.

Consider `CN(C)C(=O)C[C@H]1C=C[C@@H](NC(=O)C2CCC2)[C@@H](CO)O1`, for which the inhibition was -0.42%.

As for `Cc1ccc(-c2csc(NC(=O)Cn3[nH]c(=O)c4ccccc4c3=O)n2)cc1`, the inhibition is 112% (active).

In the case of `C[C@H](O)C#Cc1ccc2c(c1)O[C@H](CN(C)Cc1ccccn1)[C@@H](C)CN([C@@H](C)CO)S2(=O)=O`, the inhibition is 2.94%.

Take `CCNC(=O)C[C@@H]1CC[C@@H]2[C@H](COc3ccc(NS(=O)(=O)c4ccccc4C)cc3C(=O)N2C)O1`: the inhibition was -4.85%.

In the case of `CC(C)NC(=O)N(C)C[C@H]1Oc2cc(C#Cc3ccccn3)ccc2S(=O)(=O)N([C@H](C)CO)C[C@@H]1C`, the inhibition was -0.996%.

As to `COCOCCn1cc(CN2CCS(=O)(=O)N(Cc3ccc(-c4ccc(OC)cc4)cc3)C(CC(C)C)C2=O)nn1` (stereo not drawn), the inhibition is 18.3% (active).

In the case of `CCCN1[C@H](C(=O)NC2Cc3ccccc3C2)[C@@H](CO)[C@@H]2Cn3c(cccc3=O)[C@@H]21`, the inhibition was 2.03%.

Take `CC(C)C(=O)Nc1ccc2c3c(cccc13)CC2`: the inhibition is 18.7% (active).

As to `C[C@H]1CN([C@@H](C)CO)C(=O)c2cc(-c3ccccc3F)cnc2O[C@@H]1CN(C)C`, the inhibition is -1.72%.

As for `Cc1ccc(NC(=O)Cn2sc3ccccc3c2=O)cc1`, the inhibition is 19.6% (active).

`CC(C)CN(C(=O)c1cccc(S(=O)(=O)N2CCCCC2)c1)C1CCS(=O)(=O)C1` (stereo not drawn): the inhibition was -1.89%.

For the molecule `CN1C(=O)c2cc(NC(=O)C3CCOCC3)ccc2OC[C@@H]2O[C@H](CC(=O)NCc3ccccc3F)CC[C@H]21`, the inhibition is -13.7%.

Turning to `C[C@@H]1CN([C@H](C)CO)C(=O)c2cccc(NC(=O)CCCCCC(=O)Nc3ccccc3N)c2O[C@H]1CN(C)Cc1ccc(Oc2ccccc2)cc1`, the inhibition is 28.2% (active).

For `Cc1noc(C)c1NC(=O)Nc1ccc2c(c1)C(=O)N([C@@H](C)CO)C[C@@H](C)[C@H](CN(C)C)O2`, the inhibition is -1.93%.

Take `CCCNC(=O)N1CC(=O)N2[C@H](CO)[C@H](c3ccc(C#Cc4cccc(OC)c4)cc3)[C@H]2C1`: the inhibition is -0.038%.

For the molecule `C[C@H](CO)N1C[C@H](C)[C@H](CN(C)Cc2ccc(Oc3ccccc3)cc2)Oc2c(NC(=O)CCCCCC(=O)Nc3ccccc3N)cccc2C1=O`, the inhibition was 10.2%.

As for `Cc1scc(C(=O)NNC(=S)NCc2ccccc2)c1C`, the inhibition was -0.205%.

With `CC(C)C#Cc1ccc2c(c1)O[C@H](CN(C)Cc1ccccc1)[C@H](C)CN([C@@H](C)CO)S2(=O)=O`, the inhibition is -0.3%.

With `C[C@@H]1CN([C@@H](C)CO)C(=O)c2cccc(NC(=O)CCCCCC(=O)Nc3ccccc3N)c2O[C@H]1CN(C)C(=O)Nc1ccccc1`, the inhibition was -0.269%.

Regarding `O=C1c2ccccc2NC(c2ccc(-c3cccc(Cl)c3)o2)N1O` (stereo not drawn), the inhibition is 1.64%.

For the molecule `Cc1ccccc1NC(=O)c1cnn(-c2ccccc2)c1NC(=O)c1ccco1`, the inhibition was 3.74%.

On to `CCCC#Cc1ccc([C@@H]2[C@@H](CO)N3C(=O)CN(C(=O)Nc4cccc(F)c4)C[C@H]23)cc1`, for which the inhibition was 6.12%.

On to `O=C(C[C@@H]1CC[C@H]2[C@@H](COC[C@@H](O)CN2S(=O)(=O)c2cccc(Cl)c2)O1)N1CCCCC1`, for which the inhibition is 1.52%.

In the case of `C[C@@H]1CN([C@H](C)CO)S(=O)(=O)c2ccc(C#CC3CCCC3)cc2O[C@@H]1CN(C)C(=O)Cc1ccncc1`, the inhibition was 6.26%.

With `C[C@@H](NC(=O)C[C@H]1C[C@H]2c3cc(NC(=O)C4CCOCC4)ccc3O[C@H]2[C@@H](CO)O1)c1ccccc1`, the inhibition was -0.41%.

As to `CCC(=O)N[C@H]1CC[C@H](CCn2cc(-c3cccc(OC)c3)nn2)O[C@H]1CO`, the inhibition is -2.52%.

With `COCC(=O)Nc1ccc2c(c1)OC[C@H](C)N(C(=O)c1cnccn1)C[C@@H](C)[C@@H](OC)CN(C)C2=O`, the inhibition is 10.6%.

With `C/C=C/c1ccc2c(c1)O[C@@H](CN(C)S(=O)(=O)c1ccc(F)cc1)[C@@H](C)CN([C@H](C)CO)S2(=O)=O`, the inhibition is 7.93%.

As to `N#Cc1ccc(-c2ccc([C@@H]3[C@H]4CNC[C@@H]3N4Cc3cc(F)ccc3F)cc2)cc1`, the inhibition is -3.56%.

Regarding `C[C@@H]1CCCCO[C@@H](CN(C)S(C)(=O)=O)[C@H](C)CN([C@@H](C)CO)C(=O)c2cc(NS(=O)(=O)c3ccc(F)cc3)ccc2O1`, the inhibition was 1.65%.

In the case of `O=C(Cc1ccccn1)N1CC(=O)N2[C@H](CO)[C@@H](c3ccc(C#CC4CCCC4)cc3)[C@H]2C1`, the inhibition is 1.82%.

Consider `COc1ccc(Cl)cc1NC(=O)COc1ccc2c(c1)OCO2`, for which the inhibition is -11.6%.

For `CO[C@H]1CN(C)C(=O)c2ccc(NC(=O)c3ccno3)cc2OC[C@@H](C)N(S(C)(=O)=O)C[C@H]1C`, the inhibition was 17% (active).

Turning to `COc1ccc(OC)c(-n2c(=S)[nH]c3cc(C(=O)N4CCCCC4)ccc3c2=O)c1`, the inhibition was -0.433%.

Consider `CCC(=O)Nc1ccc2c(c1)C(=O)N(C)[C@H]1CC[C@H](CC(=O)NCC3CCCCC3)O[C@H]1CO2`, for which the inhibition was -3.85%.

With `CN1CCN(C(=O)C[C@H]2CC[C@H]3[C@@H](COC[C@H](O)CN3C(=O)c3ccc(F)cc3)O2)CC1`, the inhibition was 1.19%.

`COc1cccc(/C=C2/SC(=S)N(CC(=O)NC3C=CS(=O)(=O)C3)C2=O)c1` (stereo not drawn): the inhibition was 7.07%.

As for `Cc1ccc(S(=O)(=O)Nc2ccc3c(c2)C(=O)N([C@H](C)CO)C[C@H](C)[C@H](CN(C)S(=O)(=O)c2ccc(F)cc2)OCCCC[C@@H](C)O3)cc1`, the inhibition is 4.66%.

As to `COc1cccc(S(=O)(=O)N2[C@@H]3CNC[C@H]2C3c2ccc(-c3cccc(C(=O)N(C)C)c3)cc2)c1` (stereo partly drawn), the inhibition was 3.63% and 4.46%.

For `COc1cccc(S(=O)(=O)N2C[C@@H](O)COC[C@@H]3O[C@H](CC(=O)N4CCN(C)CC4)CC[C@H]32)c1`, the inhibition is -10.1%.

Consider `COc1ccccc1-c1cn(CC[C@@H]2CC[C@@H](NC(=O)c3ccccc3F)[C@H](CO)O2)nn1`, for which the inhibition is -1.68%.

As for `COc1ccc(CN(C)C[C@H]2Oc3c(NS(=O)(=O)c4ccccc4)cccc3C(=O)N([C@@H](C)CO)C[C@H]2C)cc1`, the inhibition is 26.9% (active).

For the molecule `C[C@H](CO)N1C[C@H](C)[C@H](CN(C)CC2CCCCC2)OCCCC[C@H](C)Oc2ccc(NS(=O)(=O)c3ccc(F)cc3)cc2C1=O`, the inhibition is 13.2%.

Turning to `O=C(CSc1nc2ccccc2c(=O)[nH]1)Nc1nc(-c2ccc(Br)cc2)cs1`, the inhibition was -5.37%.

`CC1c2nc3ccccc3n2C(CC(=O)NCCCN2CCOCC2)C(=O)N1Cc1ccccc1` (stereo not drawn): the inhibition was 112% (active).

Consider `CN(CCO)c1ccc(/C=N/Nc2nncc3ccccc23)cc1`, for which the inhibition is 25% (active).

`CCCC#Cc1ccc([C@H]2[C@@H](CO)N3CCCCN(S(=O)(=O)Cc4ccccc4)C[C@H]23)cc1`: the inhibition is 37.3% (active).

For the molecule `CCC(=O)N(C)C[C@@H]1Oc2ncc(C#CCC3CCCC3)cc2C(=O)N([C@@H](C)CO)C[C@H]1C`, the inhibition is 2.53%.

As for `COc1ccc(CN(C)C[C@H]2Oc3c(NS(=O)(=O)c4ccccc4)cccc3C(=O)N([C@H](C)CO)C[C@@H]2C)cc1`, the inhibition is 6.84%.

In the case of `Cn1cnc(CCNC(=O)C[C@@H]2CC[C@@H]3[C@H](COC[C@@H](O)CN3C(=O)Nc3ccccc3)O2)c1`, the inhibition was 15.8% (active).

As to `C[C@@H]1CN([C@H](C)CO)C(=O)CCCn2cc(nn2)CO[C@@H]1CN(C)Cc1ccccc1C(=O)O`, the inhibition was -0.401%.

Regarding `Cc1noc(C)c1S(=O)(=O)N(C)C[C@H]1Oc2ccc(NC(=O)C3CC3)cc2C(=O)N([C@H](C)CO)C[C@@H]1C`, the inhibition was 20.9% (active).

For `CC(C)CCC(C)NC(=O)c1ccc2nccnc2c1` (stereo not drawn), the inhibition was 7.36%.

In the case of `C[C@H]1CCCCO[C@H](CN(C)C(=O)Nc2ccccc2)[C@@H](C)CN([C@@H](C)CO)C(=O)c2cc(NC(=O)Nc3ccc4c(c3)OCO4)ccc2O1`, the inhibition is 11.6%.

Turning to `CC=Cc1ccc2n(c1=O)C[C@@H]1[C@@H](CO)[C@H](C(=O)NCC3CC3)[C@H]2N1C(=O)c1ccccc1` (mixture of isomers), the inhibition was -10.5%.

`CN1C(=O)c2cc(NC(=O)NC3CCCC3)ccc2OC[C@@H]2O[C@@H](CC(=O)O)CC[C@H]21`: the inhibition is -7.32%.

Take `COc1ccc(Br)cc1/C=N/Nc1ccc(Cl)c(C(=O)O)c1`: the inhibition was -8.87%.

Consider `C[C@@H]1CN([C@@H](C)CO)C(=O)c2cc(NS(C)(=O)=O)ccc2O[C@@H](C)CCCCO[C@@H]1CN(C)C(=O)c1ccccc1`, for which the inhibition is 0.623%.
